hcDAF-12 act = activators of H. contortus DAF-12 nuclear receptor; hit rate 1.4% among 370,000; activation, % at 6.8 µM; HEK293 hcDAF-12 lit1-tk-luc reporter, luminescence; 0% DMSO, 100% Δ7-dafachronic acid;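 active means activation above the mean of all tested compounds plus 3 SD, cut at about 5.5% in these data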;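 further: 100% = response to 3 µM Δ7-dafachronic acid high control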
ssDAF12 agonist = S. stercoralis DAF-12 activation, primary screen | HEK293 ssDAF-12/GRIP1 lit1-tk-luc reporter, luminescence; % of 3 µM dafachronic acid response | activation, % at 6.8 µM | hit rate 1% among 370,000 | AID 652126;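 active means activation above the mean over all tested compounds plus 3 SD, cut at about 0.9% in these data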;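 further: 0% = DMSO-only wells and 100% = 3 µM delta7-dafachronic acid wells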
DAX1 inh-1 = inhibits human nuclear receptor DAX1 | AID 504766 | HEK293 Gal4-DAX1 luciferase reporter, luminescence | hit rate 0.99% among 340,000 | inhibition, % at 6.75 µM | P51843;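 active means inhibition above the mean over all tested compounds plus 3 SD, cut at about 4.2% in these data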;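 further: 0% = DAX1-transfected cells with DMSO and 100% = empty-vector control cells with DMSO; inhibition shows as a rise in luminescence from relieved DAX1 repression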
Target sequence (P51843 207-470 limits assumed): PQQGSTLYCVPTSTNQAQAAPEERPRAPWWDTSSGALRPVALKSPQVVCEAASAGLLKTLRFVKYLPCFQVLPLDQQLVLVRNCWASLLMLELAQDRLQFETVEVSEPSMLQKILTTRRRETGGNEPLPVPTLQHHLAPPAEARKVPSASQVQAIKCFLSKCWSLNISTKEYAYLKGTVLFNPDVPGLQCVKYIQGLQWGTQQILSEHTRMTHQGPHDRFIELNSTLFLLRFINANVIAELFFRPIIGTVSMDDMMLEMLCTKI
AHR act = human AHR activation. AID 2796. P35869. hit rate 2.5% among 320,000. AHR-responsive luciferase reporter cells, luminescence. activation, % at 5 µM; in the data active means activation above about 47%;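 further: 0% = vehicle wells and 100% = reference agonist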
DAX1 inh-2 = blocks DAX1 repression of SF-1 activated StAR promoter. HEK293T StAR-luciferase reporter, SF-1/DAX-1 repression relief. inhibition, % at 6.8 µM. hit rate 1.1% among 370,000. AID 652010;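 active means inhibition above the mean over all tested compounds plus 3 SD, cut at about 3.6% in these data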;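 further: 0% = DAX-1 cells with DMSO and 100% = cells lacking DAX-1 with DMSO; higher inhibition means more luminescence from relief of DAX-1 repression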
hgDAF-12 ag = hgDAF-12 agonism, primary luciferase screen | HEK293 GAL4-hgDAF12 UAS-luciferase reporter, agonist luminescence; normalized to butyrate control | activation, % at 6.8 µM | hit rate 1.8% among 370,000;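 active means activation above a cutoff set at the mean of all screened compounds plus 3 SD, cut at about 10% in these data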;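 further: 0% = DMSO wells and 100% = sodium butyrate wells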
DAX1 inh confirm = confirmation of human DAX1 (NR0B1) inhibitors; shares compounds with DAX1 inh-2; HEK293T StAR-promoter luciferase reporter, SF-1/DAX-1 repression; inhibition, % at 6.8 µM; hit rate 87% among 2,400; AID 652134;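 active means inhibition above the average of every tested compound plus 3 SD, cut at about 3.8% in these data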;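 further: 0% = DAX-1 cells with DMSO and 100% = no DAX-1 control cells with DMSO; active compounds raise luminescence by relieving repression of the StAR reporter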
SF1 mutant ctr = counter-screen for DAX1 inhibitors: nonselective inhibitors with SF-1 AF2 mutant; shares compounds with DAX1 inh-2; HEK293 StAR-luciferase, luminescence; inhibition, % at 6.8 µM; hit rate 78% among 2,400; AID 652136;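 active means inhibition above the mean of all tested compounds plus 3 SD, cut at about 3% in these data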;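 further: 0% = DAX-1 transfected cells with DMSO and 100% = cells without DAX-1 with DMSO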
LXR ag = LXR-beta agonism as hcDAF-12 counter-screen. shares compounds with hcDAF-12 act. HEK293 Gal4-LXR tk-luc reporter, luminescence, 24 h; normalized: DMSO 0%, positive control 100%. activation, % at 6.8 µM. 3,400 tested, under 10 active;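 active means mean percent activation of the reporter above a cutoff set as the average over tested compounds plus their standard deviation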
hcDAF12 conf = confirmation of H. contortus DAF-12 agonists | shares compounds with hcDAF-12 act | HEK293 hcDAF-12 lit1-tk-luc reporter, luminescence; % of Δ7-dafachronic acid response | activation, % at 6.8 µM | hit rate 61% among 3,400 | AID 743032;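 active means mean activation across triplicate tests above the threshold derived from the earlier primary screen, cut at about 5.5% in these data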;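 further: 0% = DMSO only wells and 100% = 3 µM Δ7-dafachronic acid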
hgDAF12 conf = hgDAF-12 agonism, confirmation assay | shares compounds with hgDAF-12 ag | HEK293 GAL4-hgDAF12 luciferase reporter, agonist mode; percent of butyrate response | activation, % at 6.8 µM | hit rate 80% among 3,300 | AID 743050;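 active means mean activation over triplicate wells above the hit cutoff derived from the earlier primary screen, cut at about 11% in these data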;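 further: 0% = DMSO low control and 100% = 2 mM sodium butyrate high control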
LXR ag 2 = counter-screen for DAF-12 agonists: agonists of human LXR-beta. shares compounds with hgDAF-12 ag. HEK293 Gal4-LXR luciferase reporter, 24 h. activation, % at 6.8 µM. 3,300 tested, under 10 active. AID 743051;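 active means mean activation of the triplicate above a set limit carried over from the primary screen, none filed active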
* = called active by the depositor; nt = no result given. Hits are enriched below; roughly 5.7% of the tested compounds scored in any of these assays.

SMILES	hcDAF-12 act	ssDAF12 agonist	DAX1 inh-1	AHR act	DAX1 inh-2	hgDAF-12 ag	DAX1 inh confirm	SF1 mutant ctr	LXR ag	hcDAF12 conf	others
CCc1ccc(NC(=O)NC2CCCCCCC2)cc1	4.0	0.5	4.1	nt	7.9*	17.1*	10.4*	5.4*	nt	nt	hgDAF12 conf=17.7*;LXR ag 2=0.6
Cc1cccc(N(C(=O)CNC(=O)c2ccco2)C(C(=O)NC2CCCC2)c2cccnc2)c1C (configuration not stated)	0.1	-1.0	0.4	3.0	0.1	-2.6	nt	nt	nt	nt
Cc1ccc(C(=O)c2c3ccc([N+](=O)[O-])cc3[n+]([O-])n2CCCC(N)=O)cc1	2.2	-0.1	-0.2	25.4	-0.4	-3.1	nt	nt	nt	nt
COc1ccc(CN2CCN(C3CCSCC3)CC2CCO)c(C)c1C (configuration not stated)	-1.0	-1.9	-1.0	-2.8	-1.2	-0.2	nt	nt	nt	nt
O=C(/C=C/c1cccs1)Nc1scc(-c2ccccc2)c1C(=O)O	3.1	0.2	0.2	nt	4.7*	13.0*	7.3*	3.6*	nt	nt
COc1ccccc1NC(CC(=O)c1ccccc1)C(=O)OCC(=O)c1ccc(Br)cc1 (configuration not stated)	20.5*	2.1*	0.4	17.9	7.8*	23.4*	8.9*	-0.7	2.1	20.8*
O=C(/C=C/c1ccc([N+](=O)[O-])cc1)Nc1ncc([N+](=O)[O-])s1	11.7*	0.7	4.0	nt	7.4*	26.9*	-5.5	-6.3	0.9	5.8*	hgDAF12 conf=5.6;LXR ag 2=0.7
O=C1C(=Cc2ccc(F)cc2)CCc2ccccc21	7.9*	0.7	nt	nt	9.5*	22.5*	7.4*	3.3*	1.8	4.6	hgDAF12 conf=17.0*;LXR ag 2=0.9
COc1ccc(NC(=O)c2ccccc2)cc1	2.1	-0.8	1.6	1.1	2.1	9.1	nt	nt	nt	nt
CC(=Nc1ccc(C)cc1)c1sc2ccccc2c1O	11.0*	2.2*	2.6	10.2	5.3*	15.0*	12.6*	4.3*	2.1	13.1*
Oc1[nH]c2ccccc2c1C=Nc1ccc2c(c1)OCO2	7.0*	0.7	5.1*	57.6*	6.6*	16.9*	16.3*	8.2*	1.3	6.8*	hgDAF12 conf=19.1*;LXR ag 2=0.9
CC(=O)Nc1ccc(/C=N/Nc2nc3ccccc3s2)cc1	17.7*	3.3*	4.8*	nt	5.6*	24.3*	15.1*	9.9*	2.4	21.9*
CC1CCN(C(=O)c2cc(-c3ccccc3O)on2)CC1	6.2*	1.1*	3.5	-0.4	10.2*	23.6*	12.4*	9.4*	nt	nt	hgDAF12 conf=16.6*;LXR ag 2=0.8
O=S(=O)(c1ccccc1)N1CCN(Cc2c(O)ccc3ccccc23)CC1	1.0	0.2	0.6	27.1	0.0	0.2	nt	nt	nt	nt
COc1cc(C(=O)NCCN2C(=O)S/C(=C\c3cccs3)C2=O)cc(OC)c1OC	0.7	-1.0	-1.1	5.3	0.9	2.7	nt	nt	nt	nt
CSCCCNC(=O)c1cn(C(C)c2ccccc2)nn1 (configuration not stated)	-2.5	-0.9	nt	nt	0.0	-3.3	nt	nt	nt	nt

Screens from PubChem.
